# Results taken from PubChem BioAssay (NCI).
# This is part of a sample that, as a whole, favours compounds with a hit. Of some 79,000 tested, about 15% had one in any assay. Unmarked numbers belong to inactive results. Activity calls are given as the source filed them. Rule as the data show it: active = growth inhibition above about 70%; inactive = the rest.
# Experiment: NCI Yeast Anticancer Drug Screen. Data for the mlh1 rad18 strain (AID 175)
# Conditions: S. cerevisiae mlh1 rad18 strain growth inhibition; at 50.0 µM; hits give high values
# How it was run: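 Vehicle-treated cultures served as the reference for growth inhibition in a yeast strain carrying DNA damage repair alterations exposed to each compound.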
row,Compound,growth inhibition
1,COc1cc(C=C2C(=O)NC(=S)NC2=O)cc(OC)c1OC,-0.95%
2,O[As](O)O.S=C(S)c1ccccc1S,24.9%
3,Cc1ccccc1-n1c(/C=C\c2ccccn2)nc2ccccc2c1=O,23.6%
4,S=C1c2ccc(Cl)cc2-n2cnnc2C2CSCN12 (centres undefined),26.4%
5,CC[As](=O)(O)c1ccc(OC)c(I)c1,0.75%
6,COc1cc(C2(C)CCCCC2)c(OC)cc1C1(C)CCCCC1,9.15%
7,O=C(c1ccccc1)N1CC1,0.35%
8,CNC(C)Cc1ccccc1OC (centres undefined),11.4%
9,O=C(CP(=O)(O)O)c1cccs1,-18.9%
10,CC1CCC2C(C)C(=O)OC3OC4(C)CCC1C32OO4 (centres undefined),2.7%
11,Cc1cc(C)c(C(=O)O)c(C)c1.[Hg],99.7% (active)
12,O=C1CCCCC1CN1CCCCC1 (centres undefined),1.25%
13,O=[As](O)(O)c1cccc(Cl)c1,-0.9%
14,CN(C)c1ccc(NP(=O)(Nc2ccc(N(C)C)cc2)N(CCCl)CCCl)cc1,7.6%
15,CC(C)c1cccc(C(C)C)c1O,12.9%
16,COC(=O)CN(CCCl)P1(=O)OCCCN1CCCl (centres undefined),-4.8%
17,C=CCn1nnnc1N,-6.2%
18,CN(C)CCNC(=O)c1ccc(N(CCCl)CCCl)c([N+](=O)[O-])c1[N+](=O)[O-],34%
19,C1C[OH+]CC[OH+]CC[OH+]CC[OH+]CC[OH+]1.[Cl-].[V],-1%
20,Cc1ccc(C(=O)Nc2ccc(CP(=O)(O)O)cc2)cc1NC(=O)c1cccc(NC(=O)Nc2cccc(C(=O)Nc3cc(C(=O)Nc4ccc(CP(=O)(O)O)cc4)ccc3C)c2)c1,-9.25%

row,Compound,growth inhibition
1,Oc1ccccc1C=NCCN=Cc1ccccc1O.[Fe],13.6%
2,CCC(Br)C(=O)OCCCl (centres undefined),3.6%
3,C[CH2][Sn](/[CH]=C\CO)([CH2]C)[CH2]C,94.6% (active)
4,O=NN1CCCCC1,18.9%
5,Cc1cc(C)c(O)c(C)c1,4.45%
6,C[N+]12C(=O)CC3OCC=C4C[N+]5(C)CCC6(c7ccccc71)C2C3C4CC65O (centres undefined),-14.8%
7,C(=NCCN=CC1CCCC[N-]1)C1CCCC[N-]1.[Cu+2].[O-][Cl+3]([O-])([O-])O (centres undefined),82.7% (active)
8,CCOP(C)(=O)C(N)Cc1ccc(OC)c(OC)c1 (centres undefined),-34.5%
9,Cc1ccc([P+](=O)O)cc1Cl,-3%
10,CCP(=S)(CC)P(=S)(CC)CC,7.45%
11,C(=C\C1CC2CCCN2O1)/c1ccccc1 (centres undefined),11.2%
12,C[C@]12CC[C@@H]3C4=CC(=O)CC[C@@H]4CC[C@H]3[C@@H]1CC[C@@H]2O,-2.75%
13,O=C(O)C(CSC(c1ccccc1)(c1ccccc1)c1ccccc1)N1C(=O)c2ccccc2C1=O (centres undefined),99% (active)
14,CCC[As](=O)(O)CC[As](=O)(O)CCC,14.4%
15,NC(=O)Oc1ccccc1,-3.6%
16,NC(=O)c1cc([N+](=O)[O-])c(N(CCCl)CCCl)c([N+](=O)[O-])c1,17.8%
17,O=C(c1ccccc1)P(C(=O)c1ccccc1)C(=O)c1ccccc1,-5.1%
18,CC(O)C[As](=O)(O)c1cccc(Cl)c1 (centres undefined),39.5%
19,NC(CP(=O)(O)O)C(=O)O (centres undefined),-37.6%
